Source: PubChem BioAssay
Compounds with a hit are over-represented: about 21% of the library has one in this group of screens.
NS1 function inh = inhibitors of influenza NS1 protein function; AID 2326; Potency, µM (highest dose often 46.1 µM), for the others: at the highest dose activity, positive = more growth; 270,000 tested, 0.4% active; calls by dose curve; note: potency is the fitted concentration of half-maximal effect; actives are rising curves; nearly all actives have a fitted effect of over 50% in size
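Growth recovery, yeast-based: influenza A NS1 expressed in S. cerevisiae causes slow growth, and suppressors are detected by OD600. The parent strain without NS1 is used as positive control.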
Pf growth 96h = P. falciparum growth inhibition at 96 hour, primary screen for plastid delayed-death inhibitors. P. falciparum luciferase reporter growth, 96 h. Potency, µM (series often up to 28.7 µM), for inactives: top-dose activity change, negative = inhibition, usual class: inhibitors. 320,000 tested, 6.9% active; note: potency is the fitted concentration of half-maximal effect; % is set by controls: 0 for no effect and ±100 for the full control effect
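Cell-based qHTS: luciferase-tagged P. falciparum in erythrocytes (2% hematocrit, 0.05% parasitemia final) incubated with compounds for 96 hours, 37 C, 5% CO2; luciferase detection reagent then added and luminescence measured.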
Shiga toxin inh = inhibitors of Shiga toxin in Vero cells; Vero cells, Shiga toxin protein synthesis inhibition reporter; inhibition, % at 38.7 µM; 290,000 tested, 9.2% active; in the data active = inhibition mostly above about 28%, no sharp cut-off; inactive = mostly below about 43%; note: 0% is about no effect
CHX counter = counter-screen for Shiga toxin inhibitors: cycloheximide protein synthesis inhibition. cell reporter, cycloheximide protein synthesis inhibition counterscreen. max response, %. 300,000 tested, 12% active. AID 2314; in the data active = max response mostly above about 13%, no sharp cut-off; inactive = mostly below about 14%; note: read at 38.3 µM for the half of the compounds with a filed dose; 0% is about no effect
SARS PLpro yeast = SARS-CoV PLP inhibition in yeast; S. cerevisiae expressing SARS-CoV PLpro, growth rescue; 330,000 tested, 0.19% active; AID 485353; Potency, µM (titrated, usually from 32.9 µM), inactives show at the top dose activity, positive = growth rescue, hits mostly activators; calls by dose curve; note: potency is the fitted concentration of half-maximal effect; 0% is about no effect; nearly all actives have a fitted effect of over 55% in size
Pf growth 48h = P. falciparum growth inhibition at 48 hours (one generation); P. falciparum luciferase growth in erythrocytes, 48 h; Potency, µM (highest dose often 28.7 µM), inactives show top-dose activity change, negative = inhibition, hits mostly inhibitors; 310,000 tested, 5.9% active; AID 504832; note: potency is the fitted concentration of half-maximal effect; % is set by controls: 0 for no effect and ±100 for the full control effect
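Growth was read as firefly luciferase luminescence after a 48 h, 37 C, 5% CO2 exposure of compounds to reporter-bearing P. falciparum cultures (0.1% parasitemia, 2% hematocrit final) in Albumax-supplemented RPMI 1640.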
Active calls of the source: *. Unless noted, calls come from the whole dose curve; as a rule, active = well fitted inhibition curve with a large enough effect; inconclusive = small, poorly fitted or top-dose-only effect, or another doubt; inactive = no such curve, though single readings can be large or run the other way.

What do the screens show for `Cc1ccc(C(=O)Nc2cccnc2N2CCN(C)CC2)cc1`?
NS1 function inh: 5%; Pf growth 96h: -14%; Shiga toxin inh: -7; CHX counter: -1; SARS PLpro yeast: -4%; Pf growth 48h: -2%

Results for CC(C)(C)SCCNC(=O)COc1ccccc1 ?
NS1 function inh: -2%; Pf growth 96h: 28%; Shiga toxin inh: 16; CHX counter: 27*; SARS PLpro yeast: 2%; Pf growth 48h: 26%

What do the screens show for `Cc1ccc(CNC(=O)c2ccc(NC(=O)C3=CSCCO3)cc2)cc1`?
NS1 function inh: 7%; Pf growth 96h: -16%; Shiga toxin inh: 28*; CHX counter: 15; SARS PLpro yeast: 8%; Pf growth 48h: 14%

What do the screens show for `N/C(=N\OC(=O)c1ccc(=O)n(Cc2ccc(Cl)cc2)c1)c1ccccn1`?
Pf growth 96h: 13µM*; Shiga toxin inh: 6; CHX counter: 28; SARS PLpro yeast: -5%; Pf growth 48h: 12µM*

Results for C=CCn1c(-c2cccc(OC)c2)nc2nc3ccccc3nc21 ?
NS1 function inh: -9%; Pf growth 96h: 5%; Shiga toxin inh: 18; CHX counter: 32*; SARS PLpro yeast: inconclusive; Pf growth 48h: -8%

What do the screens show for `O=C(CCS(=O)(=O)c1ccc(Cl)cc1)NC1CCCC1`?
SARS PLpro yeast: 1%

How did Cc1ccc2oc(Nc3nc(C)c(C)c(C)n3)nc2c1 do in these assays?
NS1 function inh: 1%; Pf growth 96h: 112%; Shiga toxin inh: 88*; CHX counter: 37*; SARS PLpro yeast: 1%; Pf growth 48h: 187%

Results for Cc1ccc(NC(=O)C(C)SCC(=O)Nc2ccc(F)cc2)cc1S(=O)(=O)N1CCOCC1 (configuration not stated) ?
Pf growth 96h: -19%; Pf growth 48h: inconclusive

Results for CCc1ccc(OCC(=O)Nc2ccc(S(=O)(=O)Nc3cc(C)on3)cc2)c(Br)c1 ?
NS1 function inh: 3%; Pf growth 96h: 47%; Shiga toxin inh: 12; CHX counter: 2; SARS PLpro yeast: -3%; Pf growth 48h: -1%

What do the screens show for `CN1CCN(C(=S)NC(CC(=O)c2ccccc2)c2ccccc2)CC1` (configuration not stated)?
NS1 function inh: -1%; Pf growth 96h: inconclusive; Shiga toxin inh: -9; CHX counter: -3; SARS PLpro yeast: -2%; Pf growth 48h: -24%

What do the screens show for `Cc1cccc(Nc2nc(N)c([N+](=O)[O-])c(N3CCOCC3)n2)c1`?
NS1 function inh: -6%; Pf growth 96h: inconclusive; Shiga toxin inh: 17; CHX counter: -3; SARS PLpro yeast: 8%; Pf growth 48h: inconclusive

Results for O=C(c1ccco1)N1CCN(Cc2cc(=O)c(OCc3ccc([N+](=O)[O-])cc3)co2)CC1 ?
Pf growth 96h: inconclusive; SARS PLpro yeast: -1%; Pf growth 48h: inconclusive

What do the screens show for `COc1ccc(C(c2c(NC(C)=O)sc3c2CCCC3)N2CCN(CCO)CC2)cc1OC` (configuration not stated)?
Pf growth 96h: inconclusive; Shiga toxin inh: 3; CHX counter: 0; SARS PLpro yeast: 0%; Pf growth 48h: 4.7µM*

What do the screens show for `N#C/C(C(=O)N1CCOCC1)=C1\Nc2ccccc2S1`?
NS1 function inh: -39%; Pf growth 96h: -23%; Shiga toxin inh: 64*; CHX counter: 35*; SARS PLpro yeast: -9%; Pf growth 48h: 63%

How did Cc1nn(CC(=O)N/N=C/c2ccc3c(c2)OCO3)c(C)c1Br do in these assays?
NS1 function inh: 11%; Pf growth 96h: 0%; Shiga toxin inh: -4; CHX counter: -2; SARS PLpro yeast: 0%; Pf growth 48h: -9%

Results for CN(c1ccccc1)S(=O)(=O)c1cccc(NC(=O)COc2cccc([N+](=O)[O-])c2)c1 ?
Pf growth 96h: -19%; SARS PLpro yeast: 4%; Pf growth 48h: 13µM*

What do the screens show for `Cc1ccc(NC(=O)c2cc(C)n(-c3cccc(C)c3)c2C)cc1`?
NS1 function inh: 13%; Pf growth 96h: -87%; Shiga toxin inh: 72*; CHX counter: 76*; SARS PLpro yeast: -55%; Pf growth 48h: 15%

What do the screens show for `Cc1cc(C(=O)CSc2nnc(-c3cccnc3)n2-c2ccccc2)c(C)n1CC1CCCO1` (configuration not stated)?
NS1 function inh: 10%; Pf growth 96h: inconclusive; Shiga toxin inh: 97; CHX counter: 23*; SARS PLpro yeast: 9%

What do the screens show for `O=C1OC(c2ccco2)=N/C1=C\c1ccc(-c2cccc(C(F)(F)F)c2)o1`?
NS1 function inh: 19%; Pf growth 96h: 40%; Shiga toxin inh: -9; CHX counter: 1; SARS PLpro yeast: 26%; Pf growth 48h: -4%

Results for CCC(=O)c1ccc(N2CCN(C(=O)c3ccccc3)CC2)c(F)c1 ?
NS1 function inh: 3%; Pf growth 96h: 30%; Shiga toxin inh: 21; CHX counter: -2; SARS PLpro yeast: 4%; Pf growth 48h: -16%

What do the screens show for `Cc1[nH]c2ccc(F)cc2c1CCN(Cc1cccnc1)C(=S)Nc1ccc(F)cc1`?
Pf growth 96h: 7.4µM*; Shiga toxin inh: -1; CHX counter: 5; SARS PLpro yeast: -1%; Pf growth 48h: 4.1µM*

How did COc1ccccc1OCC(=O)Nc1ccccn1 do in these assays?
NS1 function inh: -17%; Pf growth 96h: 32%; Shiga toxin inh: 27; CHX counter: 27*; SARS PLpro yeast: -10%; Pf growth 48h: 189%

Results for NCc1ccc(-c2nc3ccccc3o2)cc1 ?
NS1 function inh: -18%; Shiga toxin inh: 93*; CHX counter: 59*; SARS PLpro yeast: 2%; Pf growth 48h: 85%

What do the screens show for `CCOC(=O)CCc1cc(F)c(S(=O)(=O)N2CCN(S(=O)(=O)c3ccc4c(c3)OCCO4)CC2)cc1F`?
Shiga toxin inh: -7; CHX counter: -4

What do the screens show for `COC(=O)CCC(=O)OC1(C)C(=O)C=C2C=C(C3CC3)N(CCc3c[nH]c4ccccc34)C=C2C1=O` (configuration not stated)?
NS1 function inh: 12%; Pf growth 96h: inconclusive; Shiga toxin inh: -4; CHX counter: -4; SARS PLpro yeast: 0%; Pf growth 48h: 12µM*

How did Cc1ccccc1N=CC1=C(O)c2ccccc2C1=O do in these assays?
NS1 function inh: -2%; Pf growth 96h: -2%; Shiga toxin inh: 42; CHX counter: 35*; SARS PLpro yeast: -3%; Pf growth 48h: 134%

How did COC(=O)c1cc(S(=O)(=O)NCC2CCN(CCc3ccc(OC)cc3)CC2)cn1C do in these assays?
NS1 function inh: 11%; Pf growth 96h: -18%; Shiga toxin inh: 3; CHX counter: -5; SARS PLpro yeast: 19%; Pf growth 48h: 0%
